TEAD-YAP inh: TEAD-YAP interaction inhibition, primary screen, TEAD-YAP interaction inhibitor project, luminescence, HEK-TIYL cells | TEAD-Gal4/YAP UAS-luciferase luminescence | inhibition, % at 9.12 µM | hit rate 1.4% among 640,000; in the data active = inhibition above about 32%;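 also: 0% = median of test compound wells and 100% = reference inhibitor wells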
GPR151 activ: activators of human GPR151, primary screen, cell-based, PathHunter beta-arrestin, luminescence; PathHunter beta-arrestin GPR151 cells; G-protein coupled receptor 151 (Homo sapiens), Q8TDV0; hit rate 1% among 650,000; activation, % at 11.2 µM; AID 1508602, 2020; in the data active = activation above about 4.9%;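 also: 0% = median of compound wells and 100% = cells with positive control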
FBW7 activator: FBW7 E3 ligase activators, primary screen, biochemical, AlphaScreen, human; F-box/WD repeat-containing protein 7 (Homo sapiens), Q969H0; AlphaScreen FBW7–phospho-cyclin E peptide binding, activator screen; normalized activity (activation), % at 26.1 µM; hit rate 0.13% among 650,000; AID 1259310, 2017; in the data active = normalized activity above about 1.9%;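 also: purified mutant Fbw7 with reduced substrate affinity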
MITF primary: MITF inhibitors, primary screen, biochemical, AlphaScreen, human; AlphaScreen MITF homodimerization, bead proximity signal; inhibition, % at 2.6 µM; hit rate 0.91% among 650,000; AID 1259374, 2018; in the data active = inhibition above about 50%;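 also: 0% = vehicle wells with protein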
GPR151 confirm: GPR151 activators, triplicate retest, confirmation, cell-based, PathHunter beta-arrestin, luminescence; shares compounds with GPR151 activ; GPR151 PathHunter beta-arrestin cells, 90 min; % of EA-reagent control over plate median; activation, % at 11.2 µM; 6,700 tested, under 10 active; AID 1508609, 2020;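 active = mean percent activation across replicates above the confirmation screen cutoff of 4.91%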
GPR119 counter: GPR119 activators in beta-arrestin cells, counter-screen for GPR151 activator project, cell-based, PathHunter beta-arrestin, luminescence, triplicate; shares compounds with GPR151 activ; 90 min; 0 = compound-well median, 100 = enzyme-acceptor control; activation, % at 11.2 µM; hit rate 0.3% among 6,700; AID 1508611, 2020;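 active = mean percent activation in the counterscreen above 29.09%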;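 also: counterscreen on off-target GPR119 to flag nonselective hits from the GPR151 activator screen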
Target sequence (Q8TDV5 whole entry, looked up): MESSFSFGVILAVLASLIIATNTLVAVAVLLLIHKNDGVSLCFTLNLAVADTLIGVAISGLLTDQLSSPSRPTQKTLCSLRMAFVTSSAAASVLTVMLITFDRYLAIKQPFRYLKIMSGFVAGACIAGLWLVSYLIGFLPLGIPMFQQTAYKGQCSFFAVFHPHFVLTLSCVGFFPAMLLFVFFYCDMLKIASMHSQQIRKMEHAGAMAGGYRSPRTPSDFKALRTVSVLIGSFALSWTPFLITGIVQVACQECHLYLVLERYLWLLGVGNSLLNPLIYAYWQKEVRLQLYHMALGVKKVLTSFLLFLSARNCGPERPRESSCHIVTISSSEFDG
Starred values were filed as active, the others as inactive; · = not tested or not shown. Only some compounds are listed: those with a hit (about 3.4% of all), similar ones and a draw of the others.

SMILES | TEAD-YAP inh | GPR151 activ | FBW7 activator | MITF primary | GPR151 confirm | GPR119 counter
CC1=C(C(=O)Nc2ccccc2)C(c2ccccc2)C(C#N)=C(SCC(=O)Nc2ccc(Oc3ccccc3)cc2)N1 (centres undefined) | 16 | 1 | 0 | 0 | · | ·
COc1ccc(-c2cc(C(F)(F)F)n3ncc(C(=O)Nc4ccc(Cl)cc4Cl)c3n2)cc1OC | -3 | 5.4* | 0 | 15 | -1 | -17
CCc1ccc(C2C(C#N)=C(N)OC3=C2C(=O)c2ccccc2C3=O)cc1 (centres undefined) | 3 | 1 | 0 | 2 | · | ·
C/C(CC(=O)Nc1ccc(C(N)=O)cc1)=N\NC(=O)c1ccc([N+](=O)[O-])cc1Cl | -4 | 1 | 0 | -6 | · | ·
COc1ccc(C(=O)Nc2ccc(C(=O)N/N=C/c3ccc(O)cc3O)cc2)cc1 | -6 | 8.6* | 0 | -3 | 0 | 3
CC(C)Cn1c(SCc2ccc([N+](=O)[O-])cc2)nnc1-c1ccncc1 | 6 | 5.9* | 0 | 8 | 0 | 3
CC1(C)CC(=O)C(/C=N/NC(=O)c2ccccc2O)=C(O)C1 | -44 | -2 | -2 | 47 | · | ·
Cc1ccc([N+](=O)[O-])c(OCCOCCN2CCc3ccccc3C2)c1 | 11 | 5.7* | 0 | -2 | 1 | -4
COc1ccc(OC)c(C2=NOC(C(=O)NCc3cccnc3)C2)c1 (centres undefined) | 1 | 6.3* | 0 | -13 | 1 | 6
Fc1ccc(C2=CC(c3ccc(Cl)cc3)n3nnnc3N2)cc1 (centres undefined) | -31 | 1 | 0 | -6 | · | ·
CCCNc1nc(Nc2ccncn2)nc2c1ncn2C1CCCCC1 | -48 | 4.9* | 0 | 10 | 0 | 13
O=C(NC1CCSC1=O)C1CN(C(=O)c2ccc(F)c(F)c2)C1 (centres undefined) | 1 | 8.2* | 0 | -1 | 0 | -4
Cc1ccc(C(=O)Nc2ccc(Br)cn2)cc1[N+](=O)[O-] | -61 | 0 | 0 | -7 | · | ·
CC(C)N(C)C(=O)C1CC(=O)c2sc(NC(=O)c3ccccc3)nc2C1 (centres undefined) | 4 | 6.4* | 0 | 11 | 0 | 10
Cc1cccc(NC(=O)c2ccc(NCCc3ccccc3)c([N+](=O)[O-])c2)c1 | 6 | 6.6* | 0 | 10 | -1 | -4
Cc1cc(-c2n[nH]c(=S)n2-c2ccccc2)nn1C | 9 | 18* | 0 | 21 | 0 | 2
C=CCOC(=O)c1[nH]c2c(c1C)C(=O)CC(c1ccc(OC)c(OC)c1)C2 (centres undefined) | 3 | 0 | 0 | 17 | · | ·
O=C(c1cc(COc2ccc3ncccc3c2)on1)N1CCC(O)CC1 | 3 | 0 | 0 | 7 | · | ·
Cc1cccc(OCC(=O)Nc2nnc(S(=O)(=O)N3CCc4ccccc43)s2)c1 | -2 | 6.1* | 0 | -4 | 0 | -6
CCN(CC)C(=O)C1CCCN(c2cc(C(=O)NCc3nc4ccccc4[nH]3)ccn2)C1 (centres undefined) | 2 | 6.6* | 0 | 2 | 0 | -2
O=C(O)CN(Cc1ccc(Cl)cc1)S(=O)(=O)c1ccc(Cl)cc1 | 3 | 5.1* | 0 | -8 | 0 | -6
CCCCC[C@H](O)/C=C/[C@H]1C(=O)C[C@H](O)[C@@H]1C/C=C\CCCC(=O)O | · | 1 | · | 13 | · | ·
O=C(CN1CCC(c2ccncc2)CC1)Nc1ccc(N2CCCCC2)cc1 | 6 | 0 | 0 | 8 | · | ·
S=c1[nH]nc(-c2ccccc2)n1-c1ccccc1 | 8 | 0 | 0 | 7 | · | ·
CCCC(C)NC(=O)C(C)Oc1ccccc1 (centres undefined) | 3 | 2 | 0 | -18 | · | ·
SMILES | TEAD-YAP inh | GPR151 activ | FBW7 activator | MITF primary | GPR151 confirm | GPR119 counter
CCCc1cc(-c2onc(C)c2-c2ccc3c(c2)OCCCO3)c(O)cc1OC | -23 | -1 | 0 | -15 | · | ·
Cc1onc(-c2ccccc2Cl)c1C(=O)Nc1ccccc1I | 8 | 0 | 0 | 0 | · | ·
COc1ccc(/C=N\Nc2cc(C)nc(-c3ccccc3O)n2)c(OC)c1 | -5 | 1 | 1 | 6 | · | ·
O=C1CCC(CCNCCOc2ccc(F)cc2)N1CC1COCCO1 (centres undefined) | -5 | 1 | 0 | 2 | · | ·
CN(Cc1ccc(F)cc1)C(=O)CC1C(=O)NCCN1Cc1ccc2ccccc2c1 (centres undefined) | 3 | 1 | 0 | 2 | · | ·
Cc1nc(SCC(=O)NNC(=O)c2cccs2)n[nH]1 | 0 | 5.8* | 1 | 10 | 0 | 1
O=C(Nc1cccc(C(F)(F)F)c1)Nc1nnc(N2CCCC2)s1 | 0 | 5.9* | 0 | -1 | 0 | -1
NS(=O)(=O)c1ccc(CNC(=O)Nc2ccc(Br)cc2Cl)cc1 | -9 | 8.7* | 0 | 12 | -1 | -14
COc1ccc2cc(C#N)c(SCC(=O)Nc3ccc4c(c3)OCO4)nc2c1 | 9 | 0 | 0 | -8 | · | ·
Cc1cccc(-c2cc(C(=O)N3CCN(C)CC3)c3ccccc3n2)c1 | 9 | 5.7* | 0 | 12 | 0 | 8
Cc1ccc(NC(=O)CCc2nnc3ccc(N4CCC(C)CC4)nn23)cc1 | 3 | 5.0* | 0 | -24 | 0 | -5
O=C(N/N=C/c1cc([N+](=O)[O-])ccc1O)N/N=C/c1cc([N+](=O)[O-])ccc1O | 0 | 1 | 0 | -1 | · | ·
CCCCn1c(CNC(=O)c2cccc(C)c2)nnc1SC(C)C(=O)Nc1sc2c(c1C(=O)OCC)CCC2 (centres undefined) | 8 | 0 | 0 | -5 | · | ·
CC(=O)N1c2ccc(S(=O)(=O)N3CCCC3C(=O)Nc3nc(C)cs3)cc2CC1C (centres undefined) | 10 | 5.0* | 0 | 5 | 0 | 2
CC(=O)Nc1ccc(S(=O)(=O)N(C)CCOCc2ccccc2)cc1 | 8 | 5.4* | 1 | 25 | 0 | -6
CSCCCNC(=O)Cn1nnnc1CN1CCCCCC1 | 3 | 13* | 0 | 7 | 0 | 3
COc1ccccc1NC(=O)[C@H]1O[C@@H]2OC(C)(C)O[C@@H]2[C@H]2OC(C)(C)O[C@H]21 | 8 | 6.9* | 0 | -5 | 2 | 10
Cc1nn(CC(=O)Nc2ccc(Oc3ccc(Cl)cc3)cc2)c(C)c1[N+](=O)[O-] | -3 | -1 | 0 | -13 | · | ·
Cc1ccc(S(=O)(=O)/N=C(\CN2CCCCC2)N2CCCCC2)cc1 | 2 | 5.4* | 0 | 5 | 0 | -6
c1cc(-c2nc3ccc(Nc4nccc(-c5cncc(N6CCOCC6)c5)n4)cc3o2)ccn1 | -3 | 2 | 0 | 4 | · | ·
CCCCCCC(=O)NCC(=O)OCC(=O)c1ccc(Br)cc1 | 2 | -1 | 0 | 8 | · | ·

From PubChem BioAssay
